Results reported in the supplement of paper PMC6555819.

Assays:
Assay in all cases: PBM binding z-score (relative to random genomic background probes); higher = stronger binding; sequences stand for … in GC…GCGATTGACAGCGTAGAATGAAGG
[1] = system: PPARg:RXRa DBDmut IVT, anti-RXR (DBD mutation: RXRa K156A/R161A, NR concentration 270 nM, RXRa partner concentration 90 nM)
In short: (§1)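 Ligand-free nuclear receptor dimers were bound for 1 h to custom Agilent 4×180K protein-binding microarrays. Detection used antibodies against each partner (one per run). Binding z-scores rest on regression-normalized fluorescence, with random background probes as the reference.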

[2] = system: PPARg:RXRa IVT, anti-PPARg (NR concentration 270 nM, RXRa partner concentration 90 nM)
In short: as §1

[3] = system: PPARg DBDmut:RXRa IVT, anti-PPARg (DBD mutation: PPARg1 K132A/R137A, NR concentration 270 nM, RXRa partner concentration 90 nM)
In short: as §1

[4] = system: PPARg DBDmut IVT, anti-PPARg (DBD mutation: PPARg1 K132A/R137A, NR concentration 270 nM)
In short: as §1

[5] = system: PPARg homodimer (NR concentration 180 nM)
In short: as §1

[6] = system: PXR:RXRa (NR concentration 270 nM, RXRa partner concentration 90 nM)
In short: as §1

[7] = system: PXR homodimer (NR concentration 270 nM)
In short: as §1

[8] = system: RARa:RXR (NR concentration 270 nM, RXRa partner concentration 90 nM)
In short: as §1

[9] = system: RARa homodimer (NR concentration 270 nM)
In short: as §1

[10] = system: RARb:RXRa (NR concentration 270 nM, RXRa partner concentration 90 nM)
In short: as §1

[11] = system: RARb homodimer (NR concentration 270 nM)
In short: as §1

[12] = system: RARg:RXRa (NR concentration 270 nM, RXRa partner concentration 90 nM)
In short: as §1

[13] = system: RARg homodimer (NR concentration 270 nM)
In short: as §1

[14] = system: RXRa DBDmut IVT, anti-RXR (DBD mutation: RXRa K156A/R161A, NR concentration 90 nM)
In short: as §1

[15] = system: RXRa homodimer (NR concentration 180 nM)
In short: as §1

[16] = system: THRa:RXRa (NR concentration 90 nM, RXRa partner concentration 90 nM)
In short: as §1

[17] = system: THRa homodimer (NR concentration 90 nM)
In short: as §1

[18] = system: VDR homodimer (NR concentration 270 nM)
In short: as §1

Row | Sequence | PBM binding z-score [1] | PBM binding z-score [2] | PBM binding z-score [3] | PBM binding z-score [4] | PBM binding z-score [5] | PBM binding z-score [6] | PBM binding z-score [7] | PBM binding z-score [8] | PBM binding z-score [9] | PBM binding z-score [10] | PBM binding z-score [11] | PBM binding z-score [12] | PBM binding z-score [13] | PBM binding z-score [14] | PBM binding z-score [15] | PBM binding z-score [16] | PBM binding z-score [17] | PBM binding z-score [18]
1 | CCTTACGGGACACTGACAGGTTATAGCATTTGGA | 0.975 | 0.149 | 0.162 | -0.682 | -0.0979 | -0.2 | 0.162 | -0.0303 | 0.647 | 0.42 | 0.492 | 0.652 | 0.903 | 0.645 | 0.341 | 0.178 | 0.0512 | -0.0453
2 | CCTTACGGGTCACGAGGTTATAGTACGACGAGCG | 4.32 | 5.17 | 1.09 | 0.529 | 2.24 | 4.61 | 0.539 | 6.16 | 1.16 | 4.59 | 3.95 | 6.29 | 6 | 1.55 | 7.51 | 3.87 | 1.19 | 2.14
3 | TCTTGTAGATCAACAGGGGGTTAAGAAAGATCGA | 2.83 | 3.29 | 5.31 | 7.46 | 1.07 | 2.5 | 0.467 | 2.42 | 0.939 | 1.71 | 1.32 | 1.91 | 0.92 | 1.89 | 1.93 | 1.86 | 0.559 | 0.493
4 | ACTATTAGATGAGACGAGGGCAACCGATAGGTTG | 0.41 | 0.591 | 1.15 | 1.11 | 1.13 | 0.465 | 0.757 | 0.634 | 1.38 | 0.915 | 1.3 | 0.879 | 1.09 | 0.518 | 0.632 | 1.42 | 0.659 | 0.77
5 | TCGAGTAGGTTACCAATGGTGCATTCAGCTTTCT | 3.28 | 2.62 | -0.362 | -0.313 | -0.186 | -0.18 | -0.657 | 0.145 | -1.04 | 0.684 | -0.0825 | 0.138 | 0.0849 | 0.244 | 0.365 | -0.118 | -0.617 | -0.499
6 | CAAACTAGGTCACCGGAAGGCCAAAGTCCGCATG | 8.65 | 8.96 | 1.86 | 0.375 | 2.09 | 2.85 | -0.0574 | 3.4 | 0.162 | 4.54 | 3.78 | 5.9 | 5.62 | 1.55 | 3.59 | 3.53 | 1.43 | 0.943
7 | CCTAGCAGGCCAAGGTCACTCAAGCATTTCGCTT | 2.14 | 1.93 | -1.42 | -0.849 | 1.92 | 3.35 | 0.64 | 3.65 | 0.757 | 3.55 | 3.82 | 3.82 | 3.92 | 1.05 | 3.51 | 3.66 | 2.88 | 2.2
8 | AGTCAAAGTTCATCTAGATAACGTAAGATATGCT | 0.216 | 2.84 | 1.25 | 1.73 | 2.62 | 5 | 4.36 | 3.39 | 1.59 | 4.9 | 3.87 | 5.31 | 5.67 | 4.57 | 4.56 | 1.99 | -0.582 | 4.4
9 | ACAGACAGGTGAGTGAAGGTGACTCAGCTGGACG | 0.718 | 1.24 | 0.42 | -0.00311 | -0.248 | -0.0313 | -0.405 | 0.49 | 0.0445 | 0.935 | 0.821 | 0.36 | 0.791 | -0.543 | 0.523 | 2 | -0.223 | -0.311
10 | CCGACTGGGGCATAAGGTCACCATAAGCCAGCCC | 2.94 | 4.43 | 0.997 | 0.485 | 6.12 | 3.81 | 0.594 | 5.16 | 2.35 | 3.84 | 4.32 | 4.86 | 4.18 | 0.204 | 4.29 | 4.08 | 4.71 | 1.77
11 | TTACCAAGGTGAGTTGAGGTCGTTGATCCAACTC | 0.767 | 1.95 | -0.517 | -0.489 | 0.402 | 4.83 | 0.689 | 2.24 | -0.309 | 1.54 | 1.84 | 1.33 | 1.18 | 0.713 | 1.56 | 4.72 | 2.28 | 2.18
12 | CGAACTAGGTCATCAAGGACAGTGAATACATTGA | 8.23 | 8.64 | 1.85 | 1.55 | 1.45 | 2 | 1.45 | 2.13 | 0.127 | 3.88 | 3.18 | 3.95 | 4.85 | 1.92 | 2.67 | 3.87 | 2.11 | 1.83
13 | ATCGAAAGGTCGATGTGAGTATAGAGAAAGGGAA | 0.226 | 1.15 | 1.83 | 0.629 | 0.753 | 1.77 | 0.123 | 2.36 | 0.145 | 3.26 | 1.41 | 3.16 | 3.01 | 1.16 | 2.9 | 1.37 | -0.864 | 0.177
14 | TCAGCTAGGTCAGTTGGTCAGCTAACGAGCTGCC | 2.84 | 2.65 | -0.243 | 0.225 | -0.166 | 0.0327 | -1.06 | 0.304 | -0.936 | 3.31 | 2.61 | 2.79 | 3.45 | 0.986 | 0.749 | 0.928 | -0.339 | -0.91
